From ChEMBL document CHEMBL2218924, “A broad activity screen in support of a chemogenomic map for kinase signalling research and drug discovery” (Biochem J, 2013) come the findings set out here.

The target in assay [1] is Tyrosine-protein kinase Fes/Fps (Homo sapiens) (UniProt P07332). The following applies: at 1 µM.
Assay [2] shares this target. The following applies: at 10 µM.
Assay [3] concerns the target Tyrosine-protein kinase Fgr (Homo sapiens) (UniProt P09769). The following applies: at 1 µM.
Assay [4] has as its target Receptor-type tyrosine-protein kinase FLT3 (Homo sapiens) (UniProt P36888). The following applies: at 1 µM.
Assay [5] has the same target. To be noted: at 10 µM.
The target in assay [6] is Vascular endothelial growth factor receptor 3 (Homo sapiens) (UniProt P35916). The following applies: at 1 µM.
Chain of Vascular endothelial growth factor receptor 3 (Homo sapiens) (P35916 whole entry): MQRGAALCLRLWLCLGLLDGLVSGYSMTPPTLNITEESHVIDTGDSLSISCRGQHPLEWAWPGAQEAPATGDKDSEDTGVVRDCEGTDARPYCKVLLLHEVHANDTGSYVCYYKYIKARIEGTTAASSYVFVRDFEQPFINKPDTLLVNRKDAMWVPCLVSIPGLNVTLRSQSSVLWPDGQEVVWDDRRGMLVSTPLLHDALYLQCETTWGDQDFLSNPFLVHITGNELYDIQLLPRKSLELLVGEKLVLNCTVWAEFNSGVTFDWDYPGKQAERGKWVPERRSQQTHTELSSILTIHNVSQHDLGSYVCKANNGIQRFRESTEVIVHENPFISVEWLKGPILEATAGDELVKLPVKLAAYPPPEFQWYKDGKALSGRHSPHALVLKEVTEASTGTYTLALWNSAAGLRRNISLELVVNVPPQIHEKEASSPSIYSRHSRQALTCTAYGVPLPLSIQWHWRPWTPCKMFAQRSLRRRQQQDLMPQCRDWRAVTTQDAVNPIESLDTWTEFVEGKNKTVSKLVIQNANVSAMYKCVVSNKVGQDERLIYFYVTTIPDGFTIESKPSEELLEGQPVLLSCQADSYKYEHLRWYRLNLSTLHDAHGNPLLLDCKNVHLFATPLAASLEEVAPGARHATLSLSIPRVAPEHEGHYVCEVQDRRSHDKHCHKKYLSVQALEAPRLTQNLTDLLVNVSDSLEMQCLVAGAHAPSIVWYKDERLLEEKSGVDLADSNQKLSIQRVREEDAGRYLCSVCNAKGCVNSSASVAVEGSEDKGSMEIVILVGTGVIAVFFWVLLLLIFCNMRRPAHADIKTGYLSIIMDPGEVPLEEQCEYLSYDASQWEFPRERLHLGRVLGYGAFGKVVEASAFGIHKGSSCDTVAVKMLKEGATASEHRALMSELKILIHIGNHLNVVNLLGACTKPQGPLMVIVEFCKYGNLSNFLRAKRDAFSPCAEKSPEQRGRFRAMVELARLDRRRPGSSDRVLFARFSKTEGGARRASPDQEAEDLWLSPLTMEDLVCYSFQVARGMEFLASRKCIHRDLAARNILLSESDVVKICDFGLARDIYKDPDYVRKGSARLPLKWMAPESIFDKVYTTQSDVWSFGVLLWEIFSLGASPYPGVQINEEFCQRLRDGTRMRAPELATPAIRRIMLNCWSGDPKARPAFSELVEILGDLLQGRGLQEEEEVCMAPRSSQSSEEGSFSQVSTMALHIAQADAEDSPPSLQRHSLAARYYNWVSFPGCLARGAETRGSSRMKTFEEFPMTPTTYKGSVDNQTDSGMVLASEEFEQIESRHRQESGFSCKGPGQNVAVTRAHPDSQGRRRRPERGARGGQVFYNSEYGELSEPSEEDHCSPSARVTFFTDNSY
For assay [7] the target is unchanged. To be noted: at 10 µM.
Assay [8] deals with Macrophage colony-stimulating factor 1 receptor (Homo sapiens) (UniProt P07333). The following applies: at 1 µM.
Chain of Macrophage colony-stimulating factor 1 receptor (Homo sapiens) (P07333 whole entry): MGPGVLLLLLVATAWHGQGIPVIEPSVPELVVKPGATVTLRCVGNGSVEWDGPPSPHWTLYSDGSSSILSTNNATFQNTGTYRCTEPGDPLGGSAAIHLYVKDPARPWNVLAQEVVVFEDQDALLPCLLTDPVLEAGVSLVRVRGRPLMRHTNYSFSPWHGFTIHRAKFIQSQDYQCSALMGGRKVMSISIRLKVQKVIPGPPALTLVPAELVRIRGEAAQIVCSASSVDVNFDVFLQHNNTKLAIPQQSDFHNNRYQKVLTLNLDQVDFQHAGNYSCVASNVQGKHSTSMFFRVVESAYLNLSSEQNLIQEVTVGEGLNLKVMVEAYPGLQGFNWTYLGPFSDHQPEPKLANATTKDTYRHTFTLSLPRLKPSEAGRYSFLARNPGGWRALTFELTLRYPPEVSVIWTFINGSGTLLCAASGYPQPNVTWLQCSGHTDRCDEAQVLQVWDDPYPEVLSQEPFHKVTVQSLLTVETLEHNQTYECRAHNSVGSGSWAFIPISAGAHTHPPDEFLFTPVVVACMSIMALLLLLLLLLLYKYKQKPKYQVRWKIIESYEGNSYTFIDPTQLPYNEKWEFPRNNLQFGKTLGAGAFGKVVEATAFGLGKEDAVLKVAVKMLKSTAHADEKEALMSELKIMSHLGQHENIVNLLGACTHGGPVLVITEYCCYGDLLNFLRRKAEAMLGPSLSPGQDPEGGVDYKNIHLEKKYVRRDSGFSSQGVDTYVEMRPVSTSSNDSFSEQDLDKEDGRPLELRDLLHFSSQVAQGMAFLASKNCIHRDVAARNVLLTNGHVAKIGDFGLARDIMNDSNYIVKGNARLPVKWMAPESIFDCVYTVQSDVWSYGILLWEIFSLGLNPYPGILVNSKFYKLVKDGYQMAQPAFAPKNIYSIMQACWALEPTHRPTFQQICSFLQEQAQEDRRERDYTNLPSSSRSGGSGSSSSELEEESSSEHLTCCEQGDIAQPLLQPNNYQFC
Assay [9] has the same target. To be noted: at 10 µM.
The target of assay [10] is T1, Mitogen-activated protein kinase kinase kinase kinase 2 (Homo sapiens) (UniProt Q12851).
T1 sequence (whole entry): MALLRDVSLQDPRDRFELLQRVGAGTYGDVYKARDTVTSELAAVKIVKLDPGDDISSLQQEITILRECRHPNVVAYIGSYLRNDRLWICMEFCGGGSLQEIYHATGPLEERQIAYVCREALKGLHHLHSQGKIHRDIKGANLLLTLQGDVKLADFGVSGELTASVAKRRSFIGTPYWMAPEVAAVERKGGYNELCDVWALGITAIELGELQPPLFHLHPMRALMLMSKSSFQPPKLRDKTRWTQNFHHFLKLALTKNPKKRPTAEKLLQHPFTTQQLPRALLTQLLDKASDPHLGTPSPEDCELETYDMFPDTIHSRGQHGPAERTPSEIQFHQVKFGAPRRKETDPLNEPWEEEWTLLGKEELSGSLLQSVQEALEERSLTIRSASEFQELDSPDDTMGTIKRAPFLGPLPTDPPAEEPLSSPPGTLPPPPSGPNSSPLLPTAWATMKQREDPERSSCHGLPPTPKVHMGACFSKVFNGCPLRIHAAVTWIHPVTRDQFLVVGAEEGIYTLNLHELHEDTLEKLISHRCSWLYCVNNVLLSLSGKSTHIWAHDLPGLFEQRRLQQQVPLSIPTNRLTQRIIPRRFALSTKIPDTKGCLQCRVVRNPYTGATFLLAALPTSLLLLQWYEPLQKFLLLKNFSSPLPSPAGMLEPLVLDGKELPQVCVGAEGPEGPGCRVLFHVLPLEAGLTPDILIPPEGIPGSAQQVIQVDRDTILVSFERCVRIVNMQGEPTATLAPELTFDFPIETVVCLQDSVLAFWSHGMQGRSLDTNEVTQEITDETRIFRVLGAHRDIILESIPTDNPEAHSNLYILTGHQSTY
The following applies: at 1 µM.

The target in assay [11] is T1, Mitogen-activated protein kinase kinase kinase kinase 2 (Homo sapiens). To be noted: at 10 µM.
For assay [12], the target named is G protein-coupled receptor kinase 5 (Homo sapiens) (UniProt P34947). The following applies: at 10 µM.
The target in assay [13] is Vascular endothelial growth factor receptor 1 (Homo sapiens) (UniProt P17948). The following applies: at 1 µM.
For assay [14] the target is unchanged. To be noted: at 10 µM.
The target of assay [15] is Tyrosine-protein kinase Fyn (Homo sapiens) (UniProt P06241). To be noted: at 1 µM.
The target is the same in assay [16]. The following applies: at 10 µM.
The target in assay [17] is G protein-coupled receptor kinase 6 (Homo sapiens) (UniProt P43250). To be noted: at 10 µM.
Chain of G protein-coupled receptor kinase 6 (Homo sapiens) (P43250 whole entry, looked up): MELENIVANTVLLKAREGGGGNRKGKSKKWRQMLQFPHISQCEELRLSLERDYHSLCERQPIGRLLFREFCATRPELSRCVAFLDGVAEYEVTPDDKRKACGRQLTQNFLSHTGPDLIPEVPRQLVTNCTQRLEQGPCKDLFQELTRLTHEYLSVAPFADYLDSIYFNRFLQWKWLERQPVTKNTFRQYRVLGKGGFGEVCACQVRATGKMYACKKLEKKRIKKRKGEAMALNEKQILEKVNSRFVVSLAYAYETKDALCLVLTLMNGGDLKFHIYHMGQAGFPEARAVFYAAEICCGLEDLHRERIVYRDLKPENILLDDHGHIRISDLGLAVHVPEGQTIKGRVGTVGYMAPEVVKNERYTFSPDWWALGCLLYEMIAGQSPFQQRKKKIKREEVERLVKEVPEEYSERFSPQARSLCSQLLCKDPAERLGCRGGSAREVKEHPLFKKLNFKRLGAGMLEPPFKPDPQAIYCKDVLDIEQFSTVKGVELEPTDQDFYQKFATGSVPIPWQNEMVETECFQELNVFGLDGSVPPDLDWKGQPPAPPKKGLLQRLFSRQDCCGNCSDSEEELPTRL
The target in assay [18] is Tyrosine-protein kinase Fgr (Homo sapiens) (UniProt P09769). To be noted: at 10 µM.
In assay [19] the target is T2, Rhodopsin kinase GRK7 (Homo sapiens) (UniProt Q8WTQ7).
T2 sequence (whole entry): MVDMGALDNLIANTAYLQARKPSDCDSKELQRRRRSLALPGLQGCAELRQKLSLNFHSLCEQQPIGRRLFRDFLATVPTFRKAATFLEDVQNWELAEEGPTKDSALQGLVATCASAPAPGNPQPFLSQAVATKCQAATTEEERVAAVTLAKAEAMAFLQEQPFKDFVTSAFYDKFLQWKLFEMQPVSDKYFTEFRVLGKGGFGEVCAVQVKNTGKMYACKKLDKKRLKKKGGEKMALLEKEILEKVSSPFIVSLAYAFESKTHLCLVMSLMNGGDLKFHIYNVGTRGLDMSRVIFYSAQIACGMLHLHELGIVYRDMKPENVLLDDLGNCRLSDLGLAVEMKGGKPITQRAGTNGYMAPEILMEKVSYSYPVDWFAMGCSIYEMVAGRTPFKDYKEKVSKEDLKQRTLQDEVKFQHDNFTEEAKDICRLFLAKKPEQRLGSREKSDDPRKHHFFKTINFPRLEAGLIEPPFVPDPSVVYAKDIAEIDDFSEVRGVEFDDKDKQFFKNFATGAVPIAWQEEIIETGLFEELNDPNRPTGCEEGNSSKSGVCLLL
The following applies: at 1 µM.

Assay [20] concerns the target Tyrosine-protein kinase Fer (Homo sapiens) (UniProt P16591). To be noted: at 10 µM.

Each structure is given as a SMILES string.

Chain of Tyrosine-protein kinase Fes/Fps (Homo sapiens) (P07332 whole entry): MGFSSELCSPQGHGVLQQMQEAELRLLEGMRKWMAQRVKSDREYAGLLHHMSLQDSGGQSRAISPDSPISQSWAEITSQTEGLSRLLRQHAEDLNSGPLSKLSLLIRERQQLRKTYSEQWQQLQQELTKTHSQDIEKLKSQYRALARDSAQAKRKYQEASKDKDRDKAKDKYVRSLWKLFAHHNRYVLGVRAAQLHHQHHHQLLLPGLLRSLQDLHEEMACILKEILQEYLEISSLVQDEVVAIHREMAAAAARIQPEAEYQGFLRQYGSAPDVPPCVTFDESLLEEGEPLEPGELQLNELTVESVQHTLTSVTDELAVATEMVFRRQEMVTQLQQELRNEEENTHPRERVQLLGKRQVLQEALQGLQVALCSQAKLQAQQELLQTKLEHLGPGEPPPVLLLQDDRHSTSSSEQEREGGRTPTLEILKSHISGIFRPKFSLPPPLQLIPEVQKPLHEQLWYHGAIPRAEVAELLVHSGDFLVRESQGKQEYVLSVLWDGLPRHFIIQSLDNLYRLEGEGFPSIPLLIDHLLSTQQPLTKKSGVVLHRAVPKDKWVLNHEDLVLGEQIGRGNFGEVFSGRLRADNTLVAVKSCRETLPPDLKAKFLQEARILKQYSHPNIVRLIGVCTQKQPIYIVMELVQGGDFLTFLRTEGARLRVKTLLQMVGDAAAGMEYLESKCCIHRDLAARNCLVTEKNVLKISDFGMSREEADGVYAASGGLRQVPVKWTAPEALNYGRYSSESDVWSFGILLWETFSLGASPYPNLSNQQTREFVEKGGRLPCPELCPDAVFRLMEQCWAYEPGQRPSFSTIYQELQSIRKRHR
Chain of Receptor-type tyrosine-protein kinase FLT3 (Homo sapiens) (P36888 whole entry): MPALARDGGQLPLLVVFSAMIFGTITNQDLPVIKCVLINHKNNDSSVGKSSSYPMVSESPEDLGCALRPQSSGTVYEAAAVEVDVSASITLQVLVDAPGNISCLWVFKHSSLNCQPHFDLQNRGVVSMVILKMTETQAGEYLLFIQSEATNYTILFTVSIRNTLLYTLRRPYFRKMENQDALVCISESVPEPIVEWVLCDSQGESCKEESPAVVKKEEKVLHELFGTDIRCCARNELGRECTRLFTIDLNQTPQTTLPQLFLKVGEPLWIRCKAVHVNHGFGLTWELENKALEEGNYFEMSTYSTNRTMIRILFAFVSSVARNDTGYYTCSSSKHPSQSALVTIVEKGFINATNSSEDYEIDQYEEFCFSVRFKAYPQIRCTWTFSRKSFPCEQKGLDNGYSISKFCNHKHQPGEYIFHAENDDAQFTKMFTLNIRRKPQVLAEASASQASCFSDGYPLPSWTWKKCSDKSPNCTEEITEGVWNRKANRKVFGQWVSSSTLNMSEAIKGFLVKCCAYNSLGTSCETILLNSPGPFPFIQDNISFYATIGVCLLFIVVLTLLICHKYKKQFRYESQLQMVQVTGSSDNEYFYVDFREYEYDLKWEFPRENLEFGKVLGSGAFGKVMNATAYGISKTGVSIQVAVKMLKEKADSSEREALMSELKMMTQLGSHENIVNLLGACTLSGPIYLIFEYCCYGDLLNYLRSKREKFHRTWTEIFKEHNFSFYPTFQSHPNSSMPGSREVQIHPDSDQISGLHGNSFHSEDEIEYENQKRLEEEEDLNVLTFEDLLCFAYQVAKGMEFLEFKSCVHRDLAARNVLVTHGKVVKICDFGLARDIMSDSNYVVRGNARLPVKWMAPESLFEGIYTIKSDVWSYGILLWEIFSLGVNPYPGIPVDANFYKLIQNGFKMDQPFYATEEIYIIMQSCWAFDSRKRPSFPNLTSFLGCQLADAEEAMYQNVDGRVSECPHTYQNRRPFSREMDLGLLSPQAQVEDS

Take `O=C(Nc1nc2ccccc2n1CCN1CCOCC1)c1cccc([N+](=O)[O-])c1`: the residual activity is 101% in assay [1]; 74% in assay [2]; 102% in assay [3]; 38% in assay [4]; 29% in [5]; 36% in [6]. For the same molecule, the residual activity stood at 40% in assay [7]; 8% in assay [8]; 5% in assay [9]; 70% in assay [10]; 67% in assay [11]; 85% in assay [12].

Consider `NC(=O)c1ccc(-c2nc(-c3ccc4c(c3)OCCO4)c(-c3ccccn3)[nH]2)cc1`, for which the residual activity was found to be 82% in assay [13]; 70% in assay [14]; 64% in assay [4]; 51% in [5]; 79% in assay [6]; 46% in assay [7]. The residual activity turned out to be 74% in [8]; 64% in assay [9]; 81% in [15]; 83% in assay [16]; 94% in assay [11]; 88% in assay [17].

Turning to `O=S(=O)(c1cccc2cnccc12)N1CCCNCC1`, the residual activity in assay [7] turned out to be 52%; in assay [11], 83%.

On to `CSc1nc(-c2ccc(F)cc2)c(-c2ccnc(NC(C)c3ccccc3)c2)[nH]1` (stereo not drawn), for which the residual activity worked out at 102% in assay [1]; 87% in [2]; 84% in assay [3]; 71% in assay [18]; 80% in assay [14]; 86% in assay [4]. In addition, the residual activity in assay [5] stood at 83%; in assay [6] it was 97%; in [7], 64%; in assay [9] it was 41%; in [15] it was 87%; in assay [16], 69%. Also, the figures for the residual activity in assay [10], in assay [11] and in [12] were 75%, 56% and 91%, respectively.

Turning to `Nc1ncnc2c1cnn2-c1ccccc1`, the residual activity in assay [18] amounted to 85%; in assay [13], 96%; in assay [14] it was 88%; in assay [4], 95%; in [5], 55%; in [6], 99%. Further, the residual activity in assay [7] amounted to 82%; in [9] it was 67%; in [15], 79%; in [16], 58%; in assay [10] it was 100%; in [17], 93%.

With `COc1cc2nccc(Oc3ccc(NC(=O)Nc4cc(C)on4)c(Cl)c3)c2cc1OC`, the residual activity is 78% in [1]; 46% in assay [2]; 8% in assay [3]; 4% in [18]; -1% in assay [6]; -1% in [7]. The residual activity in [8] came out at 0%; in assay [9] it was 0%; in assay [15], 5%; in assay [16], 1%; in assay [10] it was 47%; in assay [11], 17%. The residual activity in assay [12] was 104%; in [19], 105%.

On to `Nc1nc(Nc2ccc(S(N)(=O)=O)cc2)nn1C(=O)c1c(F)cccc1F`, for which the residual activity in assay [20] came out at 55%; in assay [3], 63%; in [18], 20%; in assay [13], 18%; in [14], 2%; in assay [5], 5%. In addition, the residual activity in assay [6] was determined as 1%; in assay [7] it was 0%; in assay [8] it was 30%; in [9], 7%; in assay [15], 51%; in [16], 10%. The residual activity stood at 33% in assay [10], 6% in assay [11], 24% in assay [12] and 55% in [19].

For `CCOc1nc(NC(=O)Cc2cc(OC)ccc2OC)cc(N)c1C#N`, the residual activity in assay [7] is 64%; in assay [9], 53%; in assay [11] it was 72%.

Take `COc1ccc(CNC(=O)Nc2ncc([N+](=O)[O-])s2)cc1`: the residual activity worked out at 31% in assay [3]; 28% in [18]; 74% in [13]; 49% in assay [14]; 59% in assay [6]; 17% in assay [7]. The residual activity was determined as 77% in [8], 58% in assay [9] and 105% in [15].

In the case of `O=C1NC(=O)C(c2cn(CCCO)c3ncccc23)=C1c1cnccn1`, the residual activity in [20] is 94%; in assay [3] it was 95%; in [18] it was 97%; in [13] it was 41%; in assay [14], 46%; in assay [4], 57%. The residual activity in assay [5] was found to be 51%; in [6], 28%; in assay [7] it was 30%; in assay [8], 54%; in [9] it was 49%; in assay [15] it was 69%. Moreover, the residual activity came out at 87% in assay [16], 86% in [10], 79% in assay [11] and 93% in [12].

For the molecule `COc1ccc(Cl)cc1NC(=O)Nc1cc(C)nc2ccccc12`, the residual activity is 94% in assay [2]; 99% in assay [3]; 82% in assay [18]; 96% in assay [13]; 91% in assay [14]; 93% in assay [7]. Also, the residual activity in [8] was 89%; in [9], 73%; in assay [10], 93%; in assay [11], 77%; in [17] it was 92%; in assay [19], 99%.
